Only some compounds are listed: those with a hit (about 4.7% of all), similar ones and a draw of the others.
ATG4B inhibitor: ATG4B protease inhibitors, primary screen, biochemical, fluorescence, uHTS; ATG4B cleavage of LC3-PLA2, NBD-HPC fluorescence, 1 h; inhibition, % at 8.33 µM; 0.51% of 340,000 active; AID 504462, 2011; in the data active means inhibition above about 40%
Target sequence (Q9Y4P1 whole entry, looked up): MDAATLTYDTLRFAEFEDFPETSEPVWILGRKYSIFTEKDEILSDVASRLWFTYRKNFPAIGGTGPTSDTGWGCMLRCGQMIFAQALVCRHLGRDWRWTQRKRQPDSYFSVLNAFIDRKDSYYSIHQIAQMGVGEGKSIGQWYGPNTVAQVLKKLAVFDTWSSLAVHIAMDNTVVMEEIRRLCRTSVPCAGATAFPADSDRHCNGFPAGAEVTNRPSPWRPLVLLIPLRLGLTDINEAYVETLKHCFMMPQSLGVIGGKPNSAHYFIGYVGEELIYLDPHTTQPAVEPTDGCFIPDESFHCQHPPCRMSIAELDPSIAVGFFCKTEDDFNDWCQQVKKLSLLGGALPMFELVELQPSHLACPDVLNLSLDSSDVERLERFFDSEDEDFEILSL
SKKanGAS inh: S. pyogenes SKKanGAS growth inhibitors in kanamycin, primary screen, streptokinase expression inhibitor project, SKKanGAS strain, BacTiter-Glo luminescence. 6 h. inhibition, % at 7.5 µM. 1.3% of 300,000 active;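 active means mean replicate score, as percent of positive control median, at least 50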;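 further: strain carries kanamycin resistance gene driven by streptokinase promoter and grows in 40 µg/ml kanamycin; loss of luminescence reflects streptokinase promoter inhibition or plain growth inhibition; 0% = median of DMSO wells and 100% = positive control at its reference dose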
tim23-1 inh: growth inhibitors of tim23-1 mutant yeast, primary screen, luminescence, uHTS. AID 463212, 2010. S. cerevisiae tim23-1 growth, BacTiter-Glo luminescence, 24 h. inhibition, % at 20 µM. 1.3% of 330,000 active;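 active means growth inhibition of the mutant yeast at or above 50%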;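 further: temperature-sensitive mutant grown at 25 °C; plate controls were DMSO-treated mutant yeast for no effect and medium wells lacking yeast for full effect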
tim10-1 inh: growth inhibitors of tim10-1 mutant yeast, primary screen, luminescence, uHTS | S. cerevisiae tim10-1 ts strain growth, BacTiter-Glo, 24 h | inhibition, % at 20 µM | 2.2% of 330,000 active | AID 463190, 2010;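 active means inhibition of at least 40%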;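 further: mutant grown at 25 °C; 0% = DMSO wells with yeast and 100% = wells holding no yeast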
TIM10 inh: growth inhibitors of isogenic TIM10 control yeast, primary screen, counter-screen for tim10-1 yeast inhibitor project, luminescence, uHTS; S. cerevisiae TIM10 strain growth, BacTiter-Glo luminescence, 24 h; inhibition, % at 10 µM; 1.4% of 330,000 active; AID 463195, 2010;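 active means inhibition of 40% or more at the single tested concentration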;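 further: wild-type TIM10 isogenic control strain grown at permissive 25 °C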
PfHsp90 yeast 2: growth inhibition of PfHsp90-expressing yeast, primary screen, antimalarial PfHsp90 inhibitor project, S. cerevisiae, BacTiter-Glo luminescence, single point, set 2 | 0.32% of 310,000 active | BacTiter-Glo ATP, 48 h; yeast lacking PDR1 and PDR3 efflux regulators | AID 504621, 2011 | inhibition, % at 9.4 µM;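 active means every replicate shows inhibition above about 80%, whatever the replicate mean, limit read from the data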;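 further: 0% = DMSO neutral controls and 100% = 20 µM radicicol positive controls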
ATG4B confirm: ATG4B protease inhibitors, retest, confirmation, biochemical, fluorescence, single concentration; shares compounds with ATG4B inhibitor; ATG4B protease fluorescent substrate cleavage assay; inhibition, % at 8.33 µM; 92% of 320 active; in the data active means inhibition above about 39%
PLA2 ctr: PLA2 enzyme inhibition, counter-screen for ATG4B inhibitor project, biochemical, single concentration, uHTS hits | shares compounds with ATG4B inhibitor | purified PLA2, NBD-C6-HPC fluorescence, 45 min | inhibition, % at 8.33 µM | 66% of 1,600 active | AID 588402, 2011; in the data active means inhibition above about 50%
Target sequence (P04054 whole entry, looked up): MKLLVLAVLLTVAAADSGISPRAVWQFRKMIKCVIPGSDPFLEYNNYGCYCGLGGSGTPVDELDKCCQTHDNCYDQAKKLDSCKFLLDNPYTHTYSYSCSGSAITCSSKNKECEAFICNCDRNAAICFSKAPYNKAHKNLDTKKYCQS
An asterisk follows results filed as active; x = no result shown.

SMILES | ATG4B inhibitor | SKKanGAS inh | tim23-1 inh | tim10-1 inh | TIM10 inh | PfHsp90 yeast 2 | PLA2 ctr | others
CC(C)N(Cc1ccccc1)C(=O)C1CCN(c2ncnc3c2nc2n3CCCCC2)CC1 | 72* | -4 | 26 | 31 | 26 | 10 | 76*
COc1cccc(CNc2cc(CSc3ccc(Cl)cc3)nc(C)n2)c1 | 54* | 2 | 31 | 4 | -11 | -8 | 63*
O=C1ON=C(c2ccccc2)/C1=C/c1ccc(-c2ccccc2[N+](=O)[O-])o1 | 69* | x | x | x | x | -29 | 51*
Cc1cccc(N=Nc2c(C)nn(-c3ccccc3)c2N)c1C | 82* | 57* | 22 | 15 | 20 | -20 | 90*
CCOC(=O)c1c(C)nc2c(c1-c1ccccc1)C(=O)c1ccccc1-2 | 79* | -7 | 32 | 30 | 31 | 6 | 71*
C=CCn1c(SCc2nc3scc(-c4ccccc4)c3c(=O)[nH]2)nnc1-c1ccccc1F | 46* | 10 | 21 | 20 | 12 | 4 | 42 | ATG4B confirm=62*
CCOC(=O)c1c(CSc2ccccc2)n(C)c2cc(Br)c(O)c(CN(C)C)c12 | -8 | 3 | 23 | 29 | 32 | -11 | x
COc1ccc(C(=O)Nc2ccccc2C(=O)NCc2cccnc2)cc1OC | 2 | -4 | 4 | -1 | 8 | -2 | x
CCCCCCCCN1[C@@H](CC(=O)O)c2cc(C(F)(F)F)ccc2S1(=O)=O | 2 | 7 | 18 | 29 | 20 | -20 | x
CC(C)C(=O)Nc1nnc(Cc2c[nH]c3ccccc23)s1 | 3 | 4 | 23 | 15 | -12 | -26 | x
O=C(c1cc2nc(-c3cccs3)cc(C(F)(F)F)n2n1)N1CCCc2ccccc21 | 19 | 7 | 21 | -11 | 31 | 3 | x
Cn1nc(C(=O)Nc2ccccc2N2CCOCC2)ccc1=O | -11 | x | -6 | -6 | -14 | 8 | x
CC(C)(C)n1ncc2c(=O)n(Cc3ccccc3Br)cnc21 | 41* | x | 49 | 20 | 1 | 5 | 42 | ATG4B confirm=69*
O=C(OC1CCc2ccccc2C1=O)c1ccccc1O (stereo unspecified) | 77* | x | 47 | 35 | 25 | -29 | 79*
Cc1sc2nc(C(C)C)nc(SCC(=O)NCc3ccco3)c2c1C | 42* | 7 | 38 | 12 | 32 | -60 | 47 | ATG4B confirm=50*
CCc1ccccc1N1CCN(S(=O)(=O)c2cc(OC)ccc2OC)CC1 | 57* | 2 | 24 | 29 | 17 | x | 52*
Cc1cc(C)cc(N2C(=O)CN(Cc3sccc3C)C2=S)c1 | 94* | -2 | 34 | 15 | 16 | 10 | 94*
Clc1cccc(-c2nnc(SC/C=C/c3ccccc3)n2Cc2ccco2)c1 | 55* | x | 23 | 27 | 13 | -9 | 56*
Cc1ccccc1C(=O)Nc1sc2c(c1C(=O)O)CCC2 | 52* | 13 | 10 | 19 | -7 | 18 | 49
CCN(CC)C(=S)Nc1ccc([N+](=O)[O-])cc1 | 58* | 1 | 5 | 14 | -4 | 8 | 5
Cc1cccc(NC(=O)CSc2nnc(-c3cc(C)n(-c4ccccc4)c3C)o2)c1C | 41* | 24 | -5 | 28 | 33 | -43 | 56*
CCCc1ccc(C(C)NC(=S)NCc2ccc(F)cc2)cc1 (stereo unspecified) | 59* | 29 | 10 | 31 | 23 | -29 | 70*
CC(OC(=O)c1cccc(NS(C)(=O)=O)c1)C(=O)Nc1ccc2c(c1)OCO2 (stereo unspecified) | -13 | x | 15 | 7 | 15 | -4 | x
COc1cccc(NC(=O)COC(=O)c2nc3nccc(C)n3n2)c1 | 1 | 4 | -2 | 8 | 3 | -68 | x
Cn1c(N2CCOCC2)c(C#N)c2ccccc21 | 6 | -9 | 16 | 6 | 3 | 0 | x
SMILES | ATG4B inhibitor | SKKanGAS inh | tim23-1 inh | tim10-1 inh | TIM10 inh | PfHsp90 yeast 2 | PLA2 ctr | others
Cc1ccc(-n2c(SCc3ccc([N+](=O)[O-])cc3)nc3ccccc3c2=O)cc1 | 41* | 0 | 32 | 17 | 19 | -2 | 20
CC(=O)Nc1ccc(Br)c(Cl)c1 | -3 | -7 | 22 | -15 | -18 | -19 | x
COc1cc(-c2ccc(Nc3ccccc3C(=O)O)c(OC)c2)ccc1Nc1ccccc1C(=O)O | 33 | x | 9 | -1 | 6 | 6 | x
CC(C)(C)C(=O)OCCNc1nc(-c2ccccc2)nc2ccccc12 | 54* | -8 | 36 | 32 | 23 | 19 | 63*
CSc1nc(NC(C)C)nc(N2CCOCC2)n1 | -1 | -4 | -5 | -21 | -13 | 4 | x
COc1ccccc1NS(=O)(=O)c1cccc(N=C2N=C(N)c3ccccc32)c1 | 54* | 2 | -9 | 22 | 9 | 13 | 57*
COc1cc(OC)cc(C(=O)NNC(=O)c2ccccn2)c1 | 2 | 5 | -16 | 19 | 1 | -2 | x
CCOc1cc(/C=C(\C(=O)O)c2ccc(S(=O)(=O)N3CCCC3)s2)ccc1OC | 5 | x | -4 | -12 | 3 | 6 | x
CC1(C)Cc2c(sc(NC(=O)c3ccc4ncsc4c3)c2C(N)=O)C(C)(C)N1 | -14 | 6 | 11 | 26 | -4 | -6 | x
Cn1c(-c2ccc3c(c2)OCO3)cc(=O)c2ccccc21 | -22 | -3 | 11 | 12 | 0 | -16 | x
Cc1sc2nc(C3CCCCC3)nc(SCC(=O)N3CC(=O)Nc4ccccc43)c2c1C | 94* | 20 | 22 | 12 | 18 | 13 | 35 | ATG4B confirm=26*
O=C(O)c1oc2ccccc2c1-n1cccc1 | 58* | -11 | 7 | 19 | -13 | x | 57*
NC(=O)NC[C@@H]1CC[C@@H](Cc2ccc(-c3ccccc3)cc2)O1 | 80* | x | 41 | 25 | 16 | 15 | 81*
Cc1ccc(C(=O)NNC(=O)CCC(=O)Nc2cc(C)on2)cc1 | -3 | 2 | 10 | 5 | -10 | 2 | x
CN(C)S(=O)(=O)c1cccc(C(=O)Nc2ccccc2Cl)c1 | -2 | -2 | 18 | 13 | 12 | -8 | x
COc1ccccc1NC(=O)c1ccc2c(c1)C(=O)N(c1ccccc1OC)C2=O | -3 | -2 | 1 | 12 | 18 | -5 | x
